Test results: PubChem BioAssay AID1259313 (Sanford-Burnham Center for Chemical Genomics, 2017)
Values joined by “and” are separate entries in the source; they are usually repeats but may differ in a detail not shown here. Identical values can stand only once. Hit rate of the full screen: of about 340,000 compounds, about 8,500 (2.5%) were called active.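 Rule for the calls: active = melting temperature shift of at least 10% of the positive control shift, at one fixed dose; inactive = the rest.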 The sample as a whole holds a higher share of actives than the screen did.

Tested on: Glutamate receptor ionotropic, NMDA 3A (GRIN3A) ligand-binding domain
Test: NR3A LBD thermal stabilization by compounds – biophysical, differential scanning fluorimetry, uHTS, primary screen (AID 1259313)
Conditions: at 25 µM, hits give high values, 0% = protein alone, 100% = glycine-bound protein

Compound | Tm shift relative to glycine control
CCOc1ccc(NC(=O)CCCCCN2C(=O)[C@@H]3Cc4ccccc4CN3C2=O)cc1 | -0.91% (inactive)
O=C(C[C@H]1C[C@H](C(=O)N2CCOCC2)[C@@]2(CCC3CCCC3)c3[nH]c4ccc(Cl)cc4c3CCN2C1=O)NCc1ccco1 | 3% (inactive)
CC1CCCN(C(=O)Cn2c(=O)oc3cc(S(=O)(=O)N4CCCCC4C)ccc32)C1 (configuration not stated) | -0.87% (inactive)
CN1CCN(C(=O)c2ccc(-c3ccc(Br)cc3)o2)CC1 | 1.11% (inactive)
O=C(CCC(=O)N/N=C/c1ccc(Br)o1)N/N=C/c1ccc(Br)o1 | -0.2% (inactive)
COc1ccc(CNC(=O)COc2cccnc2[N+](=O)[O-])cc1 | 1.77% (inactive)
COc1ccc(CCC(=O)OCC(=O)Nc2ccc(C)c(S(=O)(=O)N(C)C)c2)cc1 | -3.89% (inactive)
O=C(N/N=C/c1ccsc1)c1cc(O)cc(O)c1 | -11.7% (inactive)
COc1ccc(NC(=O)NC2CC3CCCC(C2)N3Cc2ccccc2)cc1 (configuration not stated) | 0% (inactive)
O=C(NNc1ccccc1Cl)C(O)(c1cccc(C(F)(F)F)c1)c1cccc(C(F)(F)F)c1 | 27.5% (active)
CCCCCCC(=O)Nc1nc(C)c(-c2csc(Nc3cccc(OC)c3)n2)s1 | 4.39% (inactive)
COC(=O)Cn1c(=NC(=O)c2cc(OC)c(OC)c(OC)c2)sc2cc(OC)ccc21 | 4.34% (inactive)
CCOC(=O)c1sc(=NC(=O)c2ccc(Br)cc2)n(C)c1C | -1.61% (inactive)
COCC(=O)Nc1nnc(COc2ccccc2)s1 | 2.29% (inactive)
COc1ccccc1NC(=O)CN1CCN(S(=O)(=O)c2ccc(Br)cc2)CC1 | 24.1% (active)
Clc1ccc(Nc2nc(-c3cccs3)cs2)nc1 | 23% (active)
CCOc1cc(-c2noc(CCCC(=O)NC3CCCCC3)n2)ccc1OC | -2.03% (inactive)
O=C(NCCCN1CCOCC1)c1cc2c(s1)CCC2 | 1.5% (inactive)
Nc1cc(N)nc(SCC(=O)Nc2cccc(S(=O)(=O)N3CCCCC3)c2)n1 | -2.96% (inactive)

Compound | Tm shift relative to glycine control
O=C(Nc1ccc(NC(=O)c2ccc3c(c2)OCO3)cc1)c1cccc(Cl)c1 | 4.36% (inactive)
CCCCNC(=O)c1onc(CSc2cccc(OC)c2)c1C(=O)O | 3.23% (inactive)
COc1cc(/C(=C/c2ccccc2)c2ccccc2)c2c(c1)oc1ccccc12 | 3.2% (inactive)
O=C(NCc1csc(-c2cccs2)n1)C1CC1 | 0.25% (inactive)
O=C(N/N=C/c1cccc(O)c1)c1cc2c(ccc3ccccc32)o1 | 25.4% (active)
Cc1csc(NC(=O)C2CCN(S(=O)(=O)c3ccccc3)CC2)n1 | 2.42% (inactive)
COc1ccc(Cl)cc1NC(=O)COc1ccc2c(c1)OCO2 | -1.71% (inactive)
N#C/C(C(=S)Nc1ccccc1)=C1/NN=C(N2CCOCC2)N1c1ccccc1 | 1.45% (inactive)
CC[C@@H](C)[C@H](NC(=O)CCc1c(C)c2cc3c4c(oc3c(C)c2oc1=O)CCCC4)C(=O)O | 1.33% (inactive)
COc1ccc(CCNC(=O)CCNS(=O)(=O)c2cc(Br)cnc2N)cc1OC | 11% (active)
O=C(CCN1C(=O)C2CCCCC2C1=O)Nc1ccc(OC(F)F)cc1 (configuration not stated) | 2.89% (inactive)
CC1=NN(c2ccc(Cl)c(C(=O)O)c2)C(=O)/C1=C/c1ccc(-c2ccccc2[N+](=O)[O-])o1 | 31.1% (active)
COC(=O)N/N=C/c1cn(CCCOc2ccc(C)cc2)c2ccccc12 | 12.8% (active)
CCCCOc1ccc(NC(=O)[C@@H]2CCCN2C(=O)C2CCN(S(=O)(=O)c3ccc(C)cc3)CC2)cc1 | 0% (inactive)
CCc1ccccc1NC(=O)CN(c1ccc(OC)cc1OC)S(=O)(=O)c1ccccc1[N+](=O)[O-] | -2.68% (inactive)
COc1ccc(N2C(=O)C(CC(=O)Nc3ccccc3)N(Cc3ccc(OC)c(OC)c3)C2=O)cc1 (configuration not stated) | -3.64% (inactive)
Cc1cccc(OCCNC(=S)NC(=O)c2cccnc2)c1 | 1.46% (inactive)
O=S(=O)(Cc1cc(Cl)nc(-c2cccnc2)n1)c1ccccc1 | 1.48% (inactive)
Cc1cc(C)n(S(=O)(=O)c2cccc([N+](=O)[O-])c2)n1 | -0.54% (inactive)

Compound | Tm shift relative to glycine control
CC(=O)Nc1ccc(Nc2nc3c(S(=O)(=O)c4ccc(C)c(C)c4)nnn3c3ccccc23)cc1 | 14.7% (active)
COc1ccc(S(=O)(=O)N/N=C\c2ccc(OC)c(COc3ccc(C)cc3[N+](=O)[O-])c2)cc1 | 7.36% (inactive)
O=C(NC(=S)Nc1ccc(NC(=O)c2cccs2)cc1)c1ccc([N+](=O)[O-])cc1 | 24.7% (active)
N#C/C(=C\c1ccccc1)c1n[nH]c(Cn2cncn2)n1 | -0.2% (inactive)
CCCCn1c(N)c(N(CC)C(=O)c2ccccc2C(F)(F)F)c(=O)[nH]c1=O | -1.66% (inactive)
COc1ccc(Br)cc1CN(C)C(=O)C1CC(=O)N(C2CCCC2)C1 (configuration not stated) | -0.58% (inactive)
CCc1nc(SCC(=O)NNC(=O)c2ccc(C)cc2)c2ccccc2n1 | -0.6% (inactive)
CC1CCN(C(=O)COC(=O)CCC(=O)c2cccs2)CC1 | 0.85% (inactive)
CCOC(=O)C(=Cc1ccccc1OC)C(=O)OCC | 0.09% (inactive)
Cc1ccc2occ(/C=N/NC(=O)c3ccccc3C)c(=O)c2c1 | -0.75% (inactive)
Cc1ccc(C(=O)Nc2ccc(NC(=O)c3cccs3)cc2)c(C)c1 | 28.3% (active)
CCOCCOC(=O)C1=C(C)N(C)C(=O)NC1c1ccccc1F (configuration not stated) | -1.72% (inactive)
CC1CN(c2cc(=O)n(Cc3ccc(F)cc3)c(=O)[nH]2)CC(C)O1 (configuration not stated) | -2.45% (inactive)
Cc1cccc(CSc2ccc(-c3cccs3)nn2)c1 | -7.55% (inactive)
C#C[C@]1(O)CC[C@H]2[C@@H]3CCC4=CC(=O)CC[C@@H]4[C@H]3CC[C@@]21CC | 1.26% (inactive) and -0.79% (inactive)
Cc1cc(C(=O)NNC(=S)NC(C)c2ccccc2)cs1 (configuration not stated) | -0.62% (inactive)
COc1ccccc1C(=O)NC(CCSC)C(=O)N1CCN(C/C=C/c2ccccc2)CC1 (configuration not stated) | 2.33% (inactive)
COc1ccc(CN2CC(C(=O)NCCc3ccc(Cl)cc3)CC2=O)cc1 (configuration not stated) | -2.13% (inactive)
Cc1ccc(NC(=O)Nc2cc(-c3ccccc3)nn2C)cc1Cl | 47.8% (active)
